# KCNQ2 enhance: potentiators of rat KCNQ2 potassium channel | 310,000 compounds, 0.54% hits | CHO-K1 KCNQ2, FluxOR thallium flux fluorescence; stronger effect = higher value | Potassium voltage-gated channel subfamily KQT member 2 (Rattus norvegicus), O88943 | B-score at 10 µM;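 active = fluorescence ratio B-score at least 3 SD of library B-scores, with initial fluorescence B-score within 3 of them, cut at about 5.3 in these data; same plate scores as AID 2156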;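 note: B-score of peak minus minimum over baseline fluorescence ratio after K+ and Tl+ stimulus; positive B-score means potentiation of KCNQ2 with more thallium influx and brighter signal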
# Target sequence (O88943 whole entry, looked up): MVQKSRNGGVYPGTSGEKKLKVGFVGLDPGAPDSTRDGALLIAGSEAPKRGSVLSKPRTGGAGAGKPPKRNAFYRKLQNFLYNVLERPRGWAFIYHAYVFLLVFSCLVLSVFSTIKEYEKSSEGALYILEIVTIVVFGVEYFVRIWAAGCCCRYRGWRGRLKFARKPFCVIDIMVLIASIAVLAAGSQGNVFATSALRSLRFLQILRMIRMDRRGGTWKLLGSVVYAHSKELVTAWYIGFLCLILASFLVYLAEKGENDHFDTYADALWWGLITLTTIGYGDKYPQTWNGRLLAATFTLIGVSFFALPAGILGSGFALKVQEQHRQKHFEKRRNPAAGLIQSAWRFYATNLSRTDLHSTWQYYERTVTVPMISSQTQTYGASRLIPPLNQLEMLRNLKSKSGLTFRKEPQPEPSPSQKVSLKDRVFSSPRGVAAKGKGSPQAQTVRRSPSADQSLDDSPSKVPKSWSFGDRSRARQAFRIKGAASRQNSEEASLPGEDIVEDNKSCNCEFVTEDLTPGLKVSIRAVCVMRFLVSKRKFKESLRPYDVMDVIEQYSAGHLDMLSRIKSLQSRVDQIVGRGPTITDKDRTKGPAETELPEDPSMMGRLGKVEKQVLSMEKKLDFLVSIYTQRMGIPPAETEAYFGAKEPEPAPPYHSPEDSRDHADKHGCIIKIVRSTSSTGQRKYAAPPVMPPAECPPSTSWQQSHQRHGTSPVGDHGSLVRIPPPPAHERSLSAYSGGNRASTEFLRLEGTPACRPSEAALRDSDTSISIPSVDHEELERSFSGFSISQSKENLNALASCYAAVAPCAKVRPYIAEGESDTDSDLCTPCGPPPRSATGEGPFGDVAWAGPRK
# KCNQ2 block: rat KCNQ2 potassium channel inhibitors, primary screen, cell-based, CHO-K1, FluxOR thallium flux, B-score. 20 min; stronger effect = lower value. B-score at 10 µM. 310,000 compounds, 1.1% hits. AID 2156, 2009;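 active = fluorescence ratio B-score at most minus 3 library SDs, with starting brightness B-score within 2 library SDs, cut at about -5.5 in these data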
# * marks the source's active call; other numbers are inactive results; i = inactive; nt = no result shown. Only some compounds are listed: those with a hit (about 1.6% of all), similar ones and a draw of the others.
SMILES,KCNQ2 enhance,KCNQ2 block
COc1ccc(CNC(=O)COC(=O)c2ccc(F)c(S(=O)(=O)N3CCCCC3)c2)cc1OC,0.45,i
O=C1CN(S(=O)(=O)c2cccc(C(=O)O)c2)c2ccccc2N1,0.01,i
CC1=CC(C)(C)N(C(=O)c2ccccc2)c2ccc(C)cc21,nt,i
CCn1c(SCC(=O)NC2=NCCS2)nnc1C(C)NC(=O)c1ccc(Cl)cc1 (stereo not given),0.75,i
COc1ccccc1CNC(=O)CCC(=O)N1CC(C)Sc2ccccc21 (stereo not given),-6.26,-6.26*
N#CCSc1nc2scc(-c3cccs3)c2c(=O)n1CCc1ccccc1,-7.02,-7.02*
Cc1cc(OC(C)C(=O)NCC2CCC(C(=O)O)CC2)c2c(C)cc(=O)oc2c1 (stereo not given),nt,i
O=S(=O)(c1ccccc1Cl)N1CCCC1c1nc(-c2cccc(Cl)c2)no1 (stereo not given),-6.33,-6.33*
Cc1nn(Cc2ccccc2)c(Cl)c1/C=C/C(=O)OC(C(=O)NC(N)=O)C(C)C (stereo not given),0.74,i
O=[N+]([O-])c1cccc(-c2nnc3ccccn23)c1,0.67,i
Cc1cc2cccc(C)c2nc1SCC(=O)NCC1CCCO1 (stereo not given),0.98,i
O=C(CSc1nc2cc(Cl)ccc2s1)N1CCCc2ccccc21,-5.92,-5.92*
Cc1noc(C)c1COc1ccc(C(=O)OCc2nnc(-c3ccc(Cl)cc3)o2)cc1,-7.63,-7.63*
CC(C)n1nc(Cc2cccc3ccccc23)c(C#N)c1N,nt,i
CCN(CC)C(=O)Oc1ccc(Cl)c2cccnc12,nt,i
O=C1Nc2ccccc2C1(O)C/C(=N/O)c1ccccc1 (stereo not given),0.58,i
O=c1cc(-c2c(O)c3ccccc3n(Cc3ccccc3)c2=O)[nH][nH]1,-6.85,-6.85*
COc1ccc(CCNC(=O)c2ccccc2N(C)S(=O)(=O)c2ccccc2)cc1,0.14,i
COC(=O)c1c(NC(=O)CCc2ccc(C)o2)sc(C)c1C,-5.87,-5.87*
COC(=O)/C(=C\c1ccc2c(c1)c1ccccc1n2C)NC(=O)c1ccccc1,-7.6,-7.6*
O=C(COc1ccccc1)Nn1c(-c2ccccc2)nc2ccccc2c1=O,1.4,i
Cc1ccc(S(=O)(=O)N2CCC(C(=O)OCC(=O)N(Cc3ccccc3)C(C)(C)C)CC2)cc1C,-6.52,-6.52*
COc1cc(/C=N/Nc2nc(=O)[nH]nc2C)ccc1O,0.34,i
CC12CC3CC(C)(C1)CC(C(=O)N1CCN(C(=O)c4ccco4)CC1)(C3)C2,0.72,i
C=CCN(c1ccccc1)S(=O)(=O)c1cccc(C(=O)N2CC(C)CC(C)C2)c1 (stereo not given),nt,i
SMILES,KCNQ2 enhance,KCNQ2 block
CSCC[C@H](NC(=O)OC(C)(C)C)c1nnc(SCc2cccc(F)c2)o1,nt,i
COc1ccccc1C(=O)NC(=S)NNC(=O)c1sc2ccccc2c1Cl,22.6*,i
CCC(C)n1c(NC(=O)c2ccccc2)c(C#N)c2nc3ccccc3nc21 (stereo not given),nt,i
CSc1ccc(S(=O)(=O)N2CCC(C(=O)NCC3CCCO3)CC2)cc1 (stereo not given),2.17,i
CCOC(=O)C(NC(C)=O)C(=O)Nc1ccc(C(C)(C)C)cc1 (stereo not given),nt,i
Cc1cc(C)c(NC(=O)CN(c2ccccc2)S(=O)(=O)N(C)C)c(C)c1,-5.61,-5.61*
Cc1[nH]n(-c2ccccc2)c(=O)c1C(C[N+](=O)[O-])c1ccccc1Cl (stereo not given),nt,i
Cc1ccc(C(=O)CSc2nnc(COc3ccc(C#N)cc3)n2-c2ccccc2)cc1,0.91,i
COc1ccc2c(C)cc3n[nH]c(=S)n3c2c1,nt,i
Cc1csc(CN(C)C(=O)CC2C(=O)NCCN2Cc2ccc(Cl)c(F)c2)n1 (stereo not given),nt,i
Cc1cc(C(=O)CSc2ccc3c(c2)OCCO3)c(C)n1C1CC1,nt,i
COc1ccc(CCNc2nc(C)nc3c2oc2ccccc23)cc1OC,-5.63,-5.63*
O=C(Nc1ccc(S(=O)(=O)N2CCOCC2)cc1)c1ccc(Cl)cc1Cl,1.63,i
O=C(N/N=C\c1ccc(F)cc1)c1csnn1,2.08,i
COC(=O)Cc1ccc(NC(=S)NCCC(C)C)cc1,nt,i
O=c1c2ccccc2[nH]c(=S)n1Cc1ccccc1,0.43,i
COCC[N+]1(C)CCCCC1,0.11,i
CCOC(=O)c1c(S(=O)(=O)N2CCC(C)CC2)c(C)n(C)c1C,nt,i
CCCc1nnc(SCC(=O)N2CCCC(C)C2)n1CC1CCCO1 (stereo not given),nt,i
COc1ccc(CCN(Cc2nc3ccccc3c(=O)[nH]2)C(=O)c2ccco2)cc1,0.37,i
Cc1cccc(-c2cc(C(=O)Nc3ccncc3)c3ccccc3n2)c1,nt,i
CCOC(=O)N1CCN(CC(=O)Nc2sc(CC)cc2C(=O)c2ccc(OC)cc2)CC1,-5.93,-5.93*
COc1ccc(CCNC(=O)C(NS(=O)(=O)c2cccc3nsnc23)C(C)C)cc1OC (stereo not given),0.28,i
Cn1cc(/C=C(\NC(=O)c2ccccc2Cl)C(=O)N2CCOCC2)c2ccccc21,-7.04,-7.04*
CCOC(=O)C1=C(C)N(c2ccccc2)C(=O)/C1=C\c1ccco1,-5.96,-5.96*
SMILES,KCNQ2 enhance,KCNQ2 block
O=C(NC1=C(NC2CCS(=O)(=O)C2)C(=O)c2ccccc2C1=O)c1ccccc1 (stereo not given),6.23*,i
CCCCNc1c(-c2cccc(-c3ccc(OC)cc3)c2)nc2ccc(C)cn12,-6.06,-6.06*
Cc1cccc(-c2noc(CN(C(=O)C34CC5CC(CC(C5)C3)C4)C(C)C)n2)c1,-5.71,-5.71*
Cc1cc2c(c(=O)o1)C(c1ccc([N+](=O)[O-])o1)C(C#N)=C(N)O2 (stereo not given),7.7*,i
O=C1c2ccccc2C(Nc2ccc(Cl)cn2)N1c1ccccn1 (stereo not given),-6.56,-6.56*
CC(=O)NNC(=O)c1[nH]c2ccc(Br)cc2c1-c1ccccc1,3.32,i
O=C(NCCCN1CCCC1=O)c1ccc(S(=O)(=O)Nc2cccc(C(F)(F)F)c2)cc1,nt,i
CCCCSCCCNC(=O)Nc1ccc(CC)cc1,5.63*,i
COc1ccc(-n2nc(C(=O)NCC(=O)N3CCN(c4ccccn4)CC3)c3ccccc3c2=O)cc1OC,nt,i
O=C(Nc1nnc(S(=O)(=O)N2CCN(c3ccc(F)cc3)CC2)s1)c1ccccc1,0.01,i
Cc1ccc2c(c1)c1c3n2CCN(C(=O)CN2CCN(C)CC2)C3CCC1 (stereo not given),nt,i
Cc1ccc(NC(=S)NCCSc2ccc(Cl)cc2)cc1,3.24,i
COc1ccc(NC(=O)c2cn(-c3ccccc3)nc2-c2cc3ccccc3o2)cc1,-6.01,-6.01*
CC(C)=CCC/C(C)=C/CCC(C)NCCN1CCNCC1 (stereo not given),nt,i
CC(C)=CCc1c(-c2ccc(O)cc2O)oc2cc3c(c(O)c2c1=O)C=CC(C)(C)O3,nt,i
COc1cccc(-c2nnc(NC(C)=O)o2)c1,0.28,i
CC1(C)Cc2c(cnn2-c2ccc(F)cc2)C(NC(=O)C2=NNC(=O)CC2)C1 (stereo not given),nt,i
COc1ccc2[nH]c3c(c2c1)CCN1C(=O)N([C@@H](C)C(=O)NCc2ccc(F)cc2)C(=O)[C@]31C,nt,i

# High-throughput results (PubChem BioAssay)
